Experimental data as given in PMC4336329 (PLoS ONE, 2015).
Among all 310,000 compounds or so, about 14,000 (4.5%) showed an effect of 50% or more. Effects have a minus sign here. The list comes from a sample in which strong results are over-represented; it also holds similar structures and randomly drawn compounds.

These molecules were tested against human ether-à-go-go-related gene (hERG) potassium channel (human, UniProt Q12809) (assay: primary screen, population patch clamp on CHO cells stably expressing hERG; higher = less effect of the substance).
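Also: peak tail current of the secondary pulse compared with the same well before compound.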

Sequence of human ether-à-go-go-related gene (hERG) potassium channel (Q12809 whole entry, looked up): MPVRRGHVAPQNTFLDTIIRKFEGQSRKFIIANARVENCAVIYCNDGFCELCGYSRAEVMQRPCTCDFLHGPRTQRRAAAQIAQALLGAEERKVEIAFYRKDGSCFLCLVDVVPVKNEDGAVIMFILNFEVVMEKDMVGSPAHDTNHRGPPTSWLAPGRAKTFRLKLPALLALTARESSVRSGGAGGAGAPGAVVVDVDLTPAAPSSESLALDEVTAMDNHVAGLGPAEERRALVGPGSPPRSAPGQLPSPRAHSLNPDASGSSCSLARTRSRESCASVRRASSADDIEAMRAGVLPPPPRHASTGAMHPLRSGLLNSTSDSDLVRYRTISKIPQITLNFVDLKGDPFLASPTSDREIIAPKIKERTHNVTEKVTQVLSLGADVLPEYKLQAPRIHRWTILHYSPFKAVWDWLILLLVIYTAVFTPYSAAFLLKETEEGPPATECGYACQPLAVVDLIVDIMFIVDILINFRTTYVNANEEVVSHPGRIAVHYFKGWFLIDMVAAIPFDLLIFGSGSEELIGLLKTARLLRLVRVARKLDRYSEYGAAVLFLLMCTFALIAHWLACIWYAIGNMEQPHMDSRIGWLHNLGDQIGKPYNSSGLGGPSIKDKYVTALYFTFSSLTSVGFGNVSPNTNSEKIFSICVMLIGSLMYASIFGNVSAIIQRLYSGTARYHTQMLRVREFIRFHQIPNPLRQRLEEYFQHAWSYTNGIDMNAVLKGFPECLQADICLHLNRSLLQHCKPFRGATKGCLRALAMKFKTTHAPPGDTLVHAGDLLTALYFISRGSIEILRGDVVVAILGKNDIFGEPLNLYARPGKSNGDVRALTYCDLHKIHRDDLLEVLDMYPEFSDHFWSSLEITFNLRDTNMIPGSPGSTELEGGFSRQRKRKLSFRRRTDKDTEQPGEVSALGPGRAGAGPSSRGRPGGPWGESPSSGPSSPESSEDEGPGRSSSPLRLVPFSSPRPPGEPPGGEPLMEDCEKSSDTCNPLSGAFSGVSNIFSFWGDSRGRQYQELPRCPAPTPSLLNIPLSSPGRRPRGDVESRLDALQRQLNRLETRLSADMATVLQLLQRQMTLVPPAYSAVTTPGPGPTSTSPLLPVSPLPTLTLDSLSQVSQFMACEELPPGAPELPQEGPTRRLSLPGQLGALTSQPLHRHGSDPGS

| SMILES | hERG current change (%, negative = inhibition) at 10uM |
| --- | --- |
| Cc1cc(C)n2nc(SCC(=O)Nc3ccccc3)nc2n1 | -4.16% |
| OC(CN1CCN(c2ccccc2F)CC1)c1ccc(F)cc1 (stereo not drawn) | -19.3% |
| CC1CC(C)CN(C(=S)Nc2ccc(OC(F)F)cc2)C1 (stereo not drawn) | -36.6% |
| NS(=O)(=O)c1cccnc1Nc1cccc(Cl)c1 | 11.8% |
| COc1ccc(CN2CCN(Cc3cc(=O)oc4cc(C)ccc34)CC2)c(OC)c1OC | -80.2% |
| OCCC1CN(Cc2ccccc2OC2CCCC2)CCN1Cc1ccsc1 (stereo not drawn) | -68.7% |
| CCOC(CNC(=O)c1ccc2c(c1)ncn2-c1ccccc1OC)OCC | 2.14% |
| CCN(Cc1ccccc1)C(=O)c1cccc(S(=O)(=O)N2CCN(Cc3ccccc3)CC2)c1 | -19.6% |
| Cc1ccc(N2CC(C(=O)OCc3nc(N)nc(Nc4ccccc4C)n3)CC2=O)cc1 (stereo not drawn) | -32.8% |
| c1ccc2c(c1)OCCOCCOCCOCCOc1ccccc1OCCOCCOCCO2 | -62.1% |
| CC[n+]1cccc(-c2nc3ccccc3s2)c1.[I-] | -0.683% |
| O=C(Cc1ccccc1)NCC(=O)N1CCN(c2ccccc2)CC1 | 5.93% |
| Cn1ncc(Br)c1C(=O)NC1CCCC1 | 24.1% |
| Cc1cc(=O)n2nc(N3CCC(C(=O)NCc4ccco4)CC3)sc2n1 | 17.9% |
| CCCCN(CC)S(=O)(=O)c1ccc(C(=O)N(CCCN(C)C)c2nc3cc(C)cc(C)c3s2)cc1.Cl | -73% |
| CCCCOC(=O)Nc1cccc(Cl)c1C | -15.6% |
| COc1ccc(S(=O)(=O)NCc2cccnc2)cc1OC | 17.1% |
| Cc1nn(-c2ccccn2)c2c1C(c1ccncc1)C1=C(CC(C)(C)CC1=O)N2 (stereo not drawn) | -50.8% |
| Cn1c(SCc2ccc(C#N)cc2)nnc1-c1ccccc1 | -29% |
| COc1ccc(OC)c(/C=C/C(=O)OCC(=O)NCc2cccs2)c1 | 17.8% |
| COc1ccc(/C=C/C(=O)NCC(=O)N2CCC(N(C)CCN3CCOCC3)CC2)cc1OC | 14.7% |

| SMILES | hERG current change (%, negative = inhibition) at 10uM |
| --- | --- |
| CC1CN(c2ccc([N+](=O)[O-])c3cccnc23)CC(C)N1 (stereo not drawn) | -33.4% |
| C=C1C(C(=O)N2CCN(C)CC2)C1C(=O)N1CCN(C)CC1 (stereo not drawn) | -2.23% |
| CC1(C)CC(=O)C2=C(C1)N(c1cccnc1)C(N)=C(C#N)C2c1cccs1 (stereo not drawn) | -5.86% |
| O=C(CN1C(=O)S/C(=C\C=C\c2ccccc2)C1=O)N1CCCCC1 | 10.8% |
| CN(C)c1ccc(CN2CCCCC2)cc1 | 14.9% |
| NC(=O)c1cc(N2C(=O)C=CC2=O)ccc1Cl | 1.79% |
| COc1ccccc1NS(=O)(=O)c1cc(C(=O)NCC(c2ccco2)N2CCCCC2)ccc1C (stereo not drawn) | -48.6% |
| CSc1ccc(CN2CCN(c3ccccc3C)CC2)cc1.O=C(O)C(=O)O | -54.5% |
| N#Cc1ncc(-c2ccc3c(c2)OCCOCCOCCOCCO3)nc1C#N | -69% |
| COC(=O)C1CCN(Cc2cn(-c3ccccc3)nc2-c2ccc3c(c2)OCO3)CC1 | -33.7% |
| CCOc1ccc(S(=O)(=O)NCCC(=O)NC2CCN(Cc3ccccc3)CC2)cc1 | -21.8% |
| CCOc1ccc(C(=O)NCC(=O)N2CCC(C)CC2)cc1OCC | 3.68% |
| CN(C)CCCNc1ncnc2scc(-c3ccccc3)c12.O=C(O)C(=O)O | -27.9% |
| Cc1cccc(Oc2ncc(-c3ccc(Cl)cc3)cn2)c1 | 5.22% |
| CC(NCc1ccc(Cl)cc1Cl)C(O)c1ccccc1.Cl (stereo not drawn) | -26.6% |
| Cc1ccc(C(=O)N/C(=C\c2ccccc2F)c2nc(=S)[nH][nH]2)cc1 | 14.4% |
| O=S(=O)(Nc1ccncc1)c1cc(Cl)c(Cl)cc1Cl | 0.0869% |
| O=C(Nc1ccc(CN2CCOCC2)cc1)c1ccc(Br)cc1 | 3.54% |
| COC(=O)c1ccc(CN2CCN(CC(C)C)C(CCO)C2)cc1 (stereo not drawn) | -3.11% |
| CC(C(=O)NC1CCCCC1)N1CCN(S(=O)(=O)c2cccs2)CC1 (stereo not drawn) | -9.2% |
| COc1ccc(Nc2nc(N3CCCCC3)nc3ccccc23)c(OC)c1 | -62.9% |

| SMILES | hERG current change (%, negative = inhibition) at 10uM |
| --- | --- |
| Cc1ccccc1C(=O)NC(=S)NCCC1=CCCCC1 | 13.4% |
| CC[C@H]1OC(=O)[C@H](C)[C@@H](O[C@H]2C[C@@](C)(OC)[C@@H](O)[C@H](C)O2)[C@H](C)[C@@H](O[C@@H]2O[C@H](C)C[C@H](N(C)C)[C@H]2O)[C@](C)(O)C[C@@H](C)CN(C)[C@H](C)[C@@H](O)[C@]1(C)O | 1.55% |
| CC(Sc1nnc(N)s1)C(=O)NCc1ccc2c(c1)OCO2 (stereo not drawn) | 0.709% |
| COCCCNC(=O)c1oc2ccc(S(=O)(=O)N(C)C3CCCCC3)cc2c1C | -4.45% |
| CC(=O)c1cccc(CN2CCN(Cc3ccccc3)C(CCO)C2)c1 (stereo not drawn) | -1.84% |
| CCc1ccc(-c2cc(C)no2)cc1S(=O)(=O)N1CCN(c2ccc(F)cc2)CC1 | 7.09% |
| CCOCCCNC(=O)c1cc2c(-c3ccc(Cl)cc3)nn(C)c2s1 | 9.31% |
| CC(CC(=O)N1CCN(S(=O)(=O)c2ccccc2)CC1)n1cncn1 (stereo not drawn) | 20.1% |
| O=S(=O)(NNC(=S)NCC1CCCO1)c1cc(Cl)ccc1Cl (stereo not drawn) | 9.42% |
| CCOc1ccc(S(=O)(=O)N2CCC(C(=O)NCc3ccccn3)CC2)cc1 | -25.9% |
| Cc1[nH]c2ccccc2c1C(c1ccccn1)N1CCC(C(N)=O)CC1 (stereo not drawn) | -11.4% |
| CCOc1ccccc1CN1CCC(CO)(CCOc2ccccc2)CC1 | -80.2% |
| Cc1c(CCOC(=O)CC23CC4CC(CC(C)(C4)C2)C3)sc[n+]1Cc1ccc([N+](=O)[O-])cc1.[Br-] | -87.8% |
| COC(=O)c1cc(OC)c(OC)cc1NCC(=O)Nc1cccc(C(F)(F)F)c1 | 13.8% |
| O=C1c2ccccc2C(=O)N1CCCCN(C(=O)c1cc2ccccc2oc1=O)c1ccc(F)cc1F | 1.03% |
| CCOC(=O)N1CCN(C(=O)/C=C/c2ccc(C(C)(C)C)cc2)CC1 | -26.1% |
| CCOC(=O)c1cnc2c(Cl)cccc2c1NCCN(C)C.Cl | -25.6% |
| Cc1cc(C(=O)Nn2c(-c3ccc(Br)cc3)nc3ccccc3c2=O)ccc1[N+](=O)[O-] | 8.86% |
| CN1N=C(C(=O)N2CCc3c([nH]c4ccccc34)C2c2ccccc2Cl)CCC1=O (stereo not drawn) | -36.9% |
| Cc1ccc(CNC(=O)c2cc3c(=O)n4ccccc4nc3n(Cc3ccco3)c2=N)cc1 | -75.5% |
| CC(CC(=O)O)CC(=O)Nc1cc([N+](=O)[O-])ccc1O (stereo not drawn) | -2.89% |

| SMILES | hERG current change (%, negative = inhibition) at 10uM |
| --- | --- |
| Cc1c(CCOC(=O)C23CC4CC(CC(C)(C4)C2)C3)sc[n+]1Cc1ccccc1.[Cl-] | -34.5% |
| Cc1noc(/C=C/c2cccs2)c1S(=O)(=O)N1CCC(C(=O)NCCCN2CCC(C)CC2)CC1 | -83.7% |
| Cc1ccc(-c2nn3c(C)nnc3c3ccccc23)cc1S(=O)(=O)N1CCN(CCO)CC1 | -74.5% |
| O=C(NC1CCCCC1)C(c1ccccn1)N(C(=O)c1csnn1)c1ccccc1 (stereo not drawn) | 1.6% |
| COc1ccc(CCn2c(C(C)C)nc3oc4ccccc4c(=O)c3c2=O)cc1 | -75.3% |
| O=C(c1ccc(-n2cccc2)cc1)N1CCN(Cc2ccccc2)CC1 | -81.1% |
| O=C(COC(=O)c1ccc(O)cc1)NC1CCCC1 | 14% |
| Cc1ccc(CNC(=O)CNS(=O)(=O)c2ccc(Br)s2)cc1 | -0.279% |
| COc1ccccc1/C=C/[C@@H]1C[C@H]2CN(Cc3cccc(Cl)c3)C(=O)[C@]23CCCN13 | -75.4% |
| CNP(=O)(Oc1ccccc1)OC12CC3CC(CC(C3)C1)C2 (stereo not drawn) | -2.75% |
| CCN(CC(=O)N1CCCCCC1)S(=O)(=O)c1ccc(Cl)cc1 | -13.5% |
| O=C(NCC(c1cccnc1)N1CCN(c2ccc(F)cc2)CC1)C1CCCCC1 (stereo not drawn) | -45.5% |
| OCc1csc(=Nc2ccccc2)n1-c1ccccc1 | 0.29% |
| CCOC(=O)c1c(C)[nH]c(C)c1S(=O)(=O)NCC1CCN(Cc2ccc(C)cc2)CC1 | -60.2% |
| COc1ccc(/C=N/Nc2nc(-c3ccc(Cl)cc3)cc(C(F)(F)F)n2)c(OC)c1 | 2.62% |
| COc1ccc(-c2c[n+]3c4n2CCCCC4=C(c2ccc(Br)cc2)C3)cc1.[Br-] | -75.1% |
| O=C(NCCc1nc2ccccc2[nH]1)/C(=C/c1ccc2c(c1)OCO2)NC(=O)c1ccc(Cl)cc1Cl | -76.3% |
| CCN(CC)c1ccc(CNc2nnnn2C)cc1 | 19.3% |
| Cc1[nH][nH]c(=O)c1C(c1ccc(O)c(Br)c1)c1c(C)[nH][nH]c1=O | 4.34% |
| CC(C(=O)Nc1ccc(S(=O)(=O)N2CCCC2)cc1)N(C)Cc1ccc(F)cc1 (stereo not drawn) | -9.91% |
| COc1ccc(CN2CCCC(C(=O)N3CCCCC3)C2)cc1OC.O=C(O)C(=O)O (stereo not drawn) | -25.5% |
